Values joined by “and” are separate entries in the source; they are usually repeats but may differ in a detail not shown here. Equal entries are not always repeated. Results filed as inconclusive are left out. Active and inactive are the calls of the source. Calls follow the shape of the dose curve; as a rule, active = well fitted activation curve with a large enough effect; inconclusive = small, poorly fitted or top-dose-only effect; inactive = flat fitted curve, though single readings scatter.
Potency is read from the fitted curve at half-maximal effect.

The test in a line: qHTS assay for environmental chemicals that activate the Aryl hydrocarbon Receptor (AhR) signaling pathway (AID 651777). Also: nearly all actives have a fitted effect of over 15% in size. As to activation: % of control where 0% means no effect. The conditions noted are these: 1A2-DRE human hepatoma cells, luciferase, 24 h; activation: hits give high values. An excerpt: National Center for Advancing Translational Sciences [NCATS]
NIH Chemical Genomics Center [NCGC]
U.S. Environmental Protection Agency [EPA]
National Institutes of Environmental Health Sciences [NIEHS]
National Toxicology Program [NTP]
The Aryl hydrocarbon Receptor (AhR) plays a critical role in the development of cancer or neoplasm and its formation is most likely due to genetic mutations and the influence of environment. Exposure to environmental pollutants such as polycyclic aromatic hydrocarbons (PAH), their halogenated derivatives and heterocyclic amines causes the induction of phase I and II enzymes. The transcriptional activation of CYP1A2 is directly regulated by AhR.
A cell based assay (1A2-DRE cells, developed by Puracyp, Inc., CA) was used to assess the activation of AhR. Human hepatoma cells were stably transfected with the dioxin response element (DRE) and CYP1A2 promoter fused to a luciferase gene. Increased luciferase activity can be used to identify the compounds that cause the induction of CYP1A2 and AhR activation.
1,200 cells in 5 uL/well were dispensed into white wall/solid bottom 1536-well plates using a Multidrop Combi (Thermo Scientific) dispenser. Following transfer of 23 nL compound or DMSO vehicle by a pin tool, the plates were incubated 24 hr at 37 C and 5% CO2. 5 ul One-Glo (Promega) was then added to each well and following 30 min incubation at room temperature, luciferase activity was quantified on a ViewLux CCD-based plate reader.
With `CC(=O)[O-].CC(=O)[O-].O.O.O.[Pb+2]`, the activation is 1.24% (inactive) and 0.452% (inactive).

Regarding `COP(N)(=O)SC` (stereo not given), the activation was -0.0851% (inactive) and 1.26% (inactive).

Consider `CCSC(=O)Cl`, for which the activation was 0.624% (inactive).

On to `Cc1cccc(C#N)c1`, for which the activation was 2.06% (inactive).

`C=CC(=C)C`: the activation is -0.578% (inactive).

For the compound `CCCCSP(=O)(SCCCC)SCCCC`, the activation is -2.91% (inactive).

In the case of `CC(C)(C)C(=O)C(Oc1ccc(Cl)cc1)n1cncn1` (stereo not given), the activation is 6% (inactive).

For `CCCCOC(=O)c1ccccc1C(=O)OCCCC`, the activation was -0.984% (inactive) and 1.91% (inactive).

Turning to `C=CCOC(C)=O`, the activation was -0.904% (inactive).

Regarding `Cc1cccc([N+](=O)[O-])c1`, the activation is -1.15% (inactive) and 1.37% (inactive).

With `C=C(C)C#N`, the activation is -0.895% (inactive) and 0.596% (inactive).

As to `O=C(Cl)C(Cl)(Cl)Cl`, the activation was 0.0046% (inactive).

For `CC(C)(C)OO`, the activation is -0.688% (inactive) and -2.1% (inactive).

Regarding `NC(=S)Nc1ccccc1`, the activation was 0.646% (inactive) and -0.436% (inactive) and 0.133% (inactive).

As for `C[N+](C)(C)Cc1ccccc1`, the activation is -0.332% (inactive) and -0.436% (inactive).

For the compound `Brc1ccc(Oc2cc(Br)c(Br)cc2Br)c(Br)c1`, the activation is 5.38% (inactive) and 0.601% (inactive) and 5.34% (inactive).

In the case of `COc1nc(NC(C)C)nc(NC(C)C)n1`, the activation was -1.56% (inactive).

For `S=C=Nc1cccc2ccccc12`, the Potency was 50.1 µM (active).

Regarding `c1ccc2c(c1)CCCC2`, the activation was 2.13% (inactive).

As to `c1nc[nH]n1`, the activation was -0.221% (inactive).

As to `Clc1nc(Cl)nc(Nc2ccccc2Cl)n1`, the activation was 3.35% (inactive) and 3.56% (inactive).

As for `O=[N+]([O-])c1ccc(Cl)c(Cl)c1`, the activation was 0.165% (inactive).

Regarding `CCc1cccc(CC)c1N(COC)C(=O)CCl`, the activation was -1.54% (inactive) and -2.21% (inactive).

As to `Nc1ccccc1Cl`, the activation was 0.951% (inactive).

`C=C(C)C(=O)OCC1CO1` (stereo not given): the activation is 0.578% (inactive).

With `O=NN(CCO)CCO`, the activation is -0.118% (inactive).

As for `CC(COc1ccc(Oc2ccccc2)cc1)Oc1ccccn1` (stereo not given), the activation was 13% (inactive).

Turning to `C[C@]12CC[C@H]3[C@@H](CCC4=CC(=O)CC[C@@]43C)[C@@H]1CC[C@@H]2O`, the activation was -1.35% (inactive).

For `ClC(Cl)=C(Cl)Cl`, the activation is -0.882% (inactive) and 0.706% (inactive).

For `C=CC(N)=O`, the activation was 0.655% (inactive) and -0.766% (inactive) and 0.336% (inactive).

In the case of `Nc1c(Cl)c(Cl)nc(C(=O)O)c1Cl`, the activation was 6.67% (inactive) and 13.8% (inactive) and 2.52% (inactive).

Regarding `Cc1ccccc1N`, the activation is 4.33% (inactive) and 3.03% (inactive).

Regarding `CC(C)(c1ccccc1)c1ccc(O)cc1`, the activation was 0.0169% (inactive) and 0.603% (inactive).

As for `Cc1ccc2ccccc2c1`, the activation was 1.58% (inactive).

For `ClC(Cl)(Cl)c1ccccc1`, the activation is -0.334% (inactive) and -0.126% (inactive).

With `ClC1=C(Cl)C2(Cl)C3C4C=CC(C4)C3C1(Cl)C2(Cl)Cl` (stereo not given), the activation was 0.192% (inactive).

`COC1=CC(=O)O[C@@H](/C=C/c2ccc3c(c2)OCO3)C1`: the activation was 3.16% (inactive).

As for `CNC(=O)N(C)c1nnc(C(C)(C)C)s1`, the activation was 3.03% (inactive).

As to `C=CCc1ccc(OC)cc1`, the activation is 0.798% (inactive).

In the case of `CCCSC(=O)Cl`, the activation is -0.385% (inactive).

For the origin of these results see PubChem BioAssay (NCATS).
